Structures are written as SMILES. Compounds without any hit were thinned out: in the full panel of roughly 83,000, 20% have a hit.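 Assay: single dose, 48 h. Readout: percent growth (0 = no net growth; negative = cell death). Active: <10.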 Values without a mark were called inactive. Calls of active or inactive are those of the source.

Some test systems named below: SR leukemia; RPMI-8226 leukemia; OVCAR-8 ovarian; OVCAR-5 ovarian; OVCAR-4 ovarian; SK-OV-3 ovarian; IGROV1 ovarian; OVCAR-3 ovarian; HS 578T breast; NCI/ADR-RES ovarian; T-47D breast; BT-549 breast; MDA-MB-435 melanoma; SW-620 colon; MCF7 breast; HCT-116 colon; HCC-2998 colon; KM12 colon.
Assay in all cases: NCI-60 one-dose screen, 48 h (100 = growth as untreated, 0 = no growth, -100 = all killed)
Settings in all cases: 10 µM unless noted

Regarding `CCOC(=O)c1cc(C(=O)c2cc(OC)cc(OC)c2)n2ccc3ccccc3c12`, the growth is 116% in the assay on SR leukemia; 108% in the assay with RPMI-8226 leukemia; 89.9% with OVCAR-8 ovarian; 98% with OVCAR-5 ovarian; 88.8% with OVCAR-4 ovarian; 98.2% in the assay on SK-OV-3 ovarian. In addition, the growth in the assay on IGROV1 ovarian was 102%; in the assay with OVCAR-3 ovarian it was 112%; with HS 578T breast, 82.5%; with NCI/ADR-RES ovarian, 92.8%; with T-47D breast, 95%; with BT-549 breast, 74.7%. In addition, the growth in the assay with MDA-MB-435 melanoma is 99.5%; with SW-620 colon, 102%; in the assay with MCF7 breast, 99.2%; in the assay with HCT-116 colon, 84%; with HCC-2998 colon, 108%; in the assay on KM12 colon it was 100%.

For the compound `Cc1cc2nc3c4cc(C=O)ccc4n(CCN(C)C)c3nc2cc1C`, the growth was 3.27% (active) in the assay on SR leukemia; -22.6% (active) in the assay on RPMI-8226 leukemia; 17.6% in the assay with OVCAR-8 ovarian; 22.5% with OVCAR-5 ovarian; 23.8% in the assay with OVCAR-4 ovarian; 26.8% in the assay with SK-OV-3 ovarian. The growth was 5.83% (active) with IGROV1 ovarian; 22.7% with OVCAR-3 ovarian; 51.6% in the assay on HS 578T breast; 18.5% in the assay with NCI/ADR-RES ovarian; 22.3% with T-47D breast; 53.6% in the assay on BT-549 breast. The growth in the assay on MDA-MB-435 melanoma was 25.6%; with SW-620 colon, 1.57% (active); in the assay with MCF7 breast it was 2.77% (active); in the assay on HCT-116 colon, 10.2%; in the assay with HCC-2998 colon, 40.6%; with KM12 colon it was 26.3%.

As to `COc1ccc(C(C)=O)c(OC)c1`, the growth with SR leukemia was 119%; with RPMI-8226 leukemia, 100%; with OVCAR-8 ovarian it was 109%; with OVCAR-5 ovarian, 90.2%; with OVCAR-4 ovarian it was 103%; in the assay on SK-OV-3 ovarian, 105%. Besides, the growth is 127% with IGROV1 ovarian; 117% in the assay on OVCAR-3 ovarian; 113% in the assay on HS 578T breast; 108% in the assay with NCI/ADR-RES ovarian; 108% in the assay with T-47D breast; 106% in the assay on BT-549 breast. Further, the growth in the assay with MDA-MB-435 melanoma was 119%; in the assay with SW-620 colon it was 106%; in the assay with MCF7 breast it was 92%; in the assay on HCT-116 colon, 103%; with HCC-2998 colon, 105%; in the assay on KM12 colon, 110%.

For the compound `N#Cc1cccc(-c2ccc3c(c2)NC(=O)/C3=C\c2ccc[nH]2)c1`, the growth in the assay with SR leukemia is 3.89% (active); with RPMI-8226 leukemia, 54.1%; in the assay on OVCAR-8 ovarian, 85.9%; in the assay with OVCAR-5 ovarian, 38.5%; in the assay on OVCAR-4 ovarian, 30.9%; in the assay on SK-OV-3 ovarian it was 24.1%. For the same compound, the growth in the assay on IGROV1 ovarian was 34.2%; in the assay with OVCAR-3 ovarian it was 30.7%; with HS 578T breast, 92.1%; in the assay with NCI/ADR-RES ovarian, 76.1%; in the assay with T-47D breast it was -28.7% (active); with BT-549 breast it was 17.4%. Moreover, the growth in the assay with MDA-MB-435 melanoma was 43.9%; in the assay on SW-620 colon, 51.6%; in the assay on MCF7 breast, 10.1%; in the assay with HCT-116 colon it was 73%; with HCC-2998 colon, 36%; in the assay on KM12 colon it was 20.4%.

As for `COc1cc2c(=O)n(CCN(C)C)c3c4cc5c(cc4ccc3c2cc1OC)OCO5`, the growth was 2.29% (active) in the assay on SR leukemia; -27.7% (active) with RPMI-8226 leukemia; 11.4% with OVCAR-8 ovarian; -17.5% (active) in the assay on OVCAR-5 ovarian; 5.11% (active) in the assay with OVCAR-4 ovarian; -5.08% (active) in the assay on SK-OV-3 ovarian. Further, the growth in the assay with IGROV1 ovarian is -16% (active); in the assay on OVCAR-3 ovarian, -41.9% (active); in the assay with HS 578T breast, 9.24% (active); in the assay on NCI/ADR-RES ovarian, 2.87% (active); in the assay on T-47D breast, -20.5% (active); with BT-549 breast, 1.42% (active). The growth with MDA-MB-435 melanoma is -65.4% (active); with SW-620 colon, -17.9% (active); in the assay with MCF7 breast it was 7.27% (active); in the assay on HCT-116 colon it was -7.98% (active); with HCC-2998 colon, -58.1% (active); in the assay on KM12 colon, -25.2% (active).

Turning to `CCCCCCNC(=O)Oc1ccc(/C(=C(\C)c2ccccc2)c2ccc(OCCCN(C)C)cc2)cc1`, the growth is 2.09% (active) with SR leukemia; 81.6% in the assay with RPMI-8226 leukemia; 86.9% in the assay with OVCAR-8 ovarian; 85.5% in the assay on OVCAR-5 ovarian; 86.9% in the assay with OVCAR-4 ovarian; 95.6% in the assay on SK-OV-3 ovarian. Moreover, the growth with IGROV1 ovarian is 80.4%; in the assay on OVCAR-3 ovarian it was 89.7%; in the assay on HS 578T breast it was 74%; in the assay on NCI/ADR-RES ovarian, 81%; with T-47D breast, 46.2%; in the assay with BT-549 breast, 85.4%. Besides, the growth in the assay on MDA-MB-435 melanoma was 48.3%; with SW-620 colon, 92.4%; with MCF7 breast, 21.3%; in the assay with HCT-116 colon, 47.1%; in the assay with HCC-2998 colon it was 86.7%; with KM12 colon, 74.3%.

In the case of `CCN(CC)c1ccc(/C=N/NC(=O)CSc2nc3ccccc3c(=O)n2Cc2ccc(S(N)(=O)=O)cc2)c(O)c1`, the growth in the assay on SR leukemia is 10.4%; in the assay with RPMI-8226 leukemia, 17.1%; in the assay with OVCAR-8 ovarian, 20.4%; in the assay with OVCAR-5 ovarian, 45%; with OVCAR-4 ovarian it was 12.6%; in the assay on SK-OV-3 ovarian, 21.6%. Further, the growth in the assay on IGROV1 ovarian was 26.4%; with OVCAR-3 ovarian, 15%; in the assay on HS 578T breast it was 63%; with NCI/ADR-RES ovarian, 87.2%; in the assay with T-47D breast, 6.32% (active); in the assay with BT-549 breast it was 33.6%. The growth was 13.8% in the assay on MDA-MB-435 melanoma; 21.4% with SW-620 colon; 13.3% with MCF7 breast; 21.5% in the assay on HCT-116 colon; 20.3% in the assay with HCC-2998 colon; 15.2% in the assay on KM12 colon.

With `O=C(c1nc2ccccc2[nH]1)C1C(c2ccc(Cl)cc2)C2CC3CCCC[C@H]3N2[C@@]12C(=O)Nc1cc(Cl)ccc12` (some centres not stated), the growth in the assay with SR leukemia is 39%; with RPMI-8226 leukemia it was 16.8%; with OVCAR-8 ovarian, 61.3%; with OVCAR-5 ovarian, 56%; in the assay on OVCAR-4 ovarian it was 24.4%; in the assay with SK-OV-3 ovarian, 71.4%. Also, the growth in the assay on IGROV1 ovarian is 32%; in the assay on OVCAR-3 ovarian, 35%; in the assay on HS 578T breast, 73.2%; with NCI/ADR-RES ovarian it was 50.5%; with T-47D breast, 24.8%; in the assay on BT-549 breast it was 80.8%. In addition, the growth was 24.8% with MDA-MB-435 melanoma; 33.2% in the assay with SW-620 colon; 17.3% with MCF7 breast; 23.4% in the assay on HCT-116 colon; 52% in the assay on HCC-2998 colon; 45.8% in the assay on KM12 colon.

Regarding `O=C(Nc1cccc(C2=NCCN2)c1)c1ccc(-c2ccc(C(=O)Nc3cccc(C4=NCCN4)c3)cc2)cc1`, the growth in the assay with SR leukemia is 72.4%; with RPMI-8226 leukemia it was 24.8%; with OVCAR-8 ovarian, 80.7%; with OVCAR-5 ovarian, 88.5%; with OVCAR-4 ovarian, 96.6%; in the assay with SK-OV-3 ovarian, 111%. Also, the growth in the assay with IGROV1 ovarian is 88.7%; in the assay on OVCAR-3 ovarian, 121%; with HS 578T breast, 97.6%; in the assay with NCI/ADR-RES ovarian, 104%; in the assay on T-47D breast it was 58.5%; in the assay on BT-549 breast, 93.4%. Further, the growth was 57.4% with MDA-MB-435 melanoma; 69.2% in the assay on SW-620 colon; 18.5% with MCF7 breast; 72.7% in the assay with HCT-116 colon; 81.1% in the assay with HCC-2998 colon; 60.4% in the assay with KM12 colon.

For the origin of these results see PubChem BioAssay (NCI).
